# High-throughput results deposited in PubChem BioAssay by National Center for Advancing Translational Sciences (NCATS).
# TGFb SMAD3 inh = inhibitors of TGF-b signaling; HepG2 CAGA-GFP TGF-b/SMAD3 reporter, GFP fluorescence, 18 h; TGF-beta stimulated, 500 pg/mL final; Potency, µM (series often up to 46.1 µM), without a hit: at the top dose activity, negative = inhibition, most hits filed as inhibitors; 410,000 compounds, 1.2% hits; also: % is scaled to controls: 0 for no effect and ±100 for the full control effect; nearly all actives have a fitted effect of over 65% in size
#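 HEPG2 CAGA-GFP, 1000 cells/well; 2 h settle, 37 C; cpd via pin tool; TGF-b 500 pg/mL final; 18 h, 37 C; GFP imaging ex488/em500-530; %Activity normalised to -TGF-b and +DMSO controls; CRC fit, curve class.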
# TDP1 cell CPT = growth inhibition of DT40 Tdp1-/-;hTDP1 cells with camptothecin (screen for TDP1 inhibitors); chicken DT40 Tdp1-/-;hTDP1 cells + 20 nM CPT, ATP luminescence, 48 h; 420,000 compounds, 12% hits; Potency, µM (titrated, usually from 46.2 µM), inactives show at the highest dose activity change, negative = growth inhibition, most hits filed as inhibitors; AID 686979; also: % is scaled to controls: 0 for no effect and ±100 for the full control effect; nearly all actives have a fitted effect of over 55% in size
#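 Cell growth measured by CellTiter-Glo luminescence after a minimum 48 h, 37 C compound exposure with 20 nM CPT in Tdp1-knockout DT40 cells stably expressing hTDP1, seeded 400/well; qHTS titration format.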
# HepG2 viability = kills HepG2 cells in TGF-b inhibitor counter-screen; HepG2 CAGA-GFP viability, ATP luminescence, 18 h; Potency, µM (highest dose often 46.1 µM), for inactives: top-dose activity change, negative = cytotoxicity, usual class: cytotoxic; 410,000 compounds, 0.76% hits
#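 CellTiter-Glo luminescence gave cytotoxicity after 18 hours at 37 degrees C. The cells were HepG2 CAGA-GFP in 1% FBS DMEM, stimulated with 500 pg/mL TGF-beta after compound addition. %Activity was normalised to no-cell wells (complete cell-killing) and DMSO (no toxicity), and curves were fitted and classified.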
# S2 tox = cell viability loss in ATXN counter-screen; 400,000 compounds, 0.49% hits; Potency, µM (titrated, usually from 56.7 µM), usual class: cytotoxic; S2 cells (HEK-293 line with an ATXN2-luciferase reporter) viability, CellTiter-Fluor protease fluorescence, 24 h; also: nearly all actives have a fitted effect of over 40% in size
# ATXN2 expr inh = reduces ATXN2 reporter expression in HEK-293 cells. AID 1745845. Potency, µM (doses to about 57 µM), for inactives: at the highest dose activity change, negative = inhibition, usual class: inhibitors. 360,000 compounds, 0.72% hits. HEK-293 ATXN2-luciferase reporter, luminescence, 24 h; also: % is scaled to controls: 0 for no effect and ±100 for the full control effect; nearly all actives have a fitted effect of over 55% in size
#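 ATXN2-luciferase reporter cells (luciferase flanked by upstream and downstream ATXN2 gene portions) were treated 24 h at 37 °C with compounds at up to 57 uM. SteadyGlo luminescence gave expression; GF-AFC fluorescence gave viability.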
# DT40 TDP1 no CPT = qHTS for Inhibitors of human tyrosyl-DNA phosphodiesterase 1 (TDP1): qHTS in cells in absence of CPT | AID 686978, 2013 | 420,000 compounds, 15% hits | Potency, µM (highest dose often 46.2 µM), inactives show at the highest dose activity change, negative = growth inhibition, hits mostly inhibitors | DT40 Tdp1-/- hTDP1 cells, no CPT, ATP luminescence, 48 h; also: % is scaled to controls: 0 for no effect and ±100 for the full control effect; nearly all actives have a fitted effect of over 55% in size
#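 Luminescent ATP content (CellTiter-Glo) served as the growth readout. Knockout chicken DT40 cells expressing human TDP1 were exposed to compounds without camptothecin for a minimum 48 hr at 37 °C.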
# An asterisk follows results filed as active; i = inactive; ? = inconclusive; nt = no result given; ! = not confirmed by another sample; [ ] = remark or other dose. Most compounds without a hit are left out; they make up all but 17% or so of the library. Calls follow the shape of the dose curve; as a rule, active = well fitted curve in the direction sought with a large enough effect; inconclusive = small, poorly fitted or top-dose-only effect, or another doubt; inactive = no such curve, though single readings can be large; an effect the other way counts as inactive or inconclusive. Potency is read from the fitted curve at half-maximal effect.
SMILES,TGFb SMAD3 inh,TDP1 cell CPT,HepG2 viability,S2 tox,ATXN2 expr inh,DT40 TDP1 no CPT
COc1ccc([C@H]2C[C@H](O)[C@@H](n3cc(COC(=O)c4ccccc4)nn3)CN2Cc2cccs2)cc1,1.2%,-2.3%,27.0%,?,-4.4%,?
CCOC(=O)[C@]12Cc3ccc(C)cc3[C@H]1N(C1CCCCC1)C(=O)c1cc(OC)ccc12,nt,2.91µM*,nt,4.47µM*,3.98µM*,2.91µM*
CCCCCn1c(=O)c(C(=O)Nc2cnccn2)c(O)c2ccccc21,?,4.11µM*,5.5%,i,-27.3%[11.3 µM],2.91µM*
COc1ccc(CCNS(=O)(=O)c2ccc3c(c2)oc(=O)n3C)cc1OC,-7.2%,-10.0%,-5.8%,i,-8.0%,-8.3%
Cc1ccc2c(Cl)cc(Cl)c(O)c2n1,12.6µM*,2.91µM*!,-29.6%,?,7.08µM*!,3.26µM*!
O=C(Oc1ccccc1)N1CCC2(CCCN(C(c3ccccc3)c3ccccc3)C2)CC1,nt,9.7%,nt,nt,nt,-13.4%
O=C(OCc1ccccc1)N1CCC2CC1c1cc(N3Cc4ccccc4-n4nncc4C3)ccc12 (configuration not stated),-6.2%,7.31µM*,-27.4%,?,28.6%,5.8µM*
O=C(CNC(=O)c1ccc(Br)cc1)NCC(=O)OCC(=O)c1ccc([N+](=O)[O-])cc1,2.1%,?,1.5%,i,-15.1%,-13.9%
CCC(=NCC1CCCO1)c1c(O)n(-c2ccccc2C)c(=O)[nH]c1=O (configuration not stated),-17.4%,2.6%,-30.8%,i,0.8%,-21.5%
COC(=O)C1=C(c2ccc(F)cc2F)C[C@@H]2CC[C@H]1N2C(=O)NCCOc1ccc(OC)cc1,-4.9%,?,-22.2%,i,-12.1%,?
CN1CCN(c2ccccc2N)CC1,3.1%,-1.2%,0.6%,i,-8.2%,10.2%
C=C(C=O)C[C@@H]1C[C@H](O)C2OC3C[C@]4(C)OC5/C=C\CC6OC7C(CC=CCC6OC5CCCC4OC3CC2O1)OC1CC2OC3CC(=O)OC3C[C@@H](C)C[C@@]2(C)OC1C[C@@H]7C (some centres not stated),?,0.651µM*,nt,1.78µM*,1.58µM*,0.581µM*
CCOC(=O)C(O)(c1ccc(NC(=O)c2ccc(Cl)c(Cl)c2)cc1)C(F)(F)F (configuration not stated),?,?,-75.1%,?,nt,16.4µM*
CC1(C)C(=O)C=C[C@@]2(C)C1CC(O)[C@]1(C)C2CC[C@@]2(C)C(c3ccoc3)OC(=O)C3O[C@]312 (some centres not stated),nt,13µM*,nt,nt,nt,11.6µM*
O=C(NCc1cccnc1)C1CCN(S(=O)(=O)c2cc([N+](=O)[O-])ccc2Cl)CC1,-4.9%,?,-0.6%,i,-6.1%,18.4µM*
C=C[C@@H]1C2=CCOC(=O)C2=CO[C@H]1O[C@@H]1O[C@H](CO)[C@@H](O)[C@H](O)[C@H]1O,?,11.8%,14.2%,i,12.3%,6.3%
CCN1/C(=C/C=C/C2=[N+](CC)c3ccccc3C2(C)C)C(C)(C)c2ccccc21,?,0.146µM*,-78.8%,7.94µM*,nt,0.13µM*
CC(=O)N1CCN(c2ccc(OC[C@@H]3CO[C@@](Cn4ccnc4)(c4ccc(Cl)cc4Cl)O3)cc2)CC1,?,15.8µM*,-8.8%,nt,nt,15.8µM*
CN1[C@H](CC(=O)c2ccccc2)CCC[C@H]1C[C@H](O)c1ccccc1,nt,-1.8%,nt,nt,nt,-25.1%
